Experimental data published in PubChem BioAssay AID1159580 (chemical genetic matrix, 2015).
In all, about 5,500 compounds went through this assay and about 2,000 (36%) were called active. About 18% were inconclusive and are not listed. Cut-off read from the data, not from the text of the source: active = normalized growth mostly below about 0.91 (no sharp cut-off); inconclusive = no clear call, values can overlap the other calls; inactive = mostly above about 0.92. The list shows a part of the results.

Assay: chemical genetic growth profiling, strain panel (AID 1159580);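 note: tested at 20 µM; growth read once vehicle control cultures reached saturation at 30 °C; 1 = growth at the plate median or of vehicle wells; lower values mean less growth of the strain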
Settings: growth OD
[1] = S. cerevisiae deletion strains, locus YAL013W, strain DEP1, hits give low values
[2] = S. cerevisiae deletion strains, locus YGR078C, strain PAC10, hits give low values
[3] = S. cerevisiae deletion strains, locus YJR075W, strain HOC1, hits give low values
[4] = S. cerevisiae deletion strains, locus YMR307W, strain GAS1, hits give low values
[5] = S. cerevisiae deletion strains, locus YNL322C, strain KRE1, hits give low values
[6] = S. cerevisiae deletion strains, locus YPL055C, strain LGE1, hits give low values
[7] = S. cerevisiae deletion strains, locus YBR229C, strain ROT2, hits give low values
[8] = S. cerevisiae deletion strains, locus YDL101C, strain DUN1, hits give low values
[9] = S. cerevisiae deletion strains, locus YDR150W, strain NUM1, hits give low values
[10] = S. cerevisiae deletion strains, locus YEL061C, strain CIN8, hits give low values
[11] = S. cerevisiae deletion strains, locus YHR030C, strain SLT2, hits give low values
[12] = S. cerevisiae deletion strains, locus YHR087W, strain rtc3, hits give low values
[13] = S. cerevisiae deletion strains, locus YJR043C, strain POL32, hits give low values
[14] = S. cerevisiae deletion strains, locus YLR039C, strain RIC1, hits give low values
[15] = S. cerevisiae deletion strains, locus YLR058C, strain SHM2 (second series), hits give low values
[16] = S. cerevisiae deletion strains, locus YLR085C, strain ARP6, hits give low values
[17] = S. cerevisiae deletion strains, locus YLR262C, strain YPT6, hits give low values
[18] = S. cerevisiae deletion strains, locus YML094W, strain GIM5, hits give low values
[19] = S. cerevisiae deletion strains, locus YMR219W, strain ESC1, hits give low values
[20] = S. cerevisiae deletion strains, locus YMR263W, strain SAP30, hits give low values
[21] = S. cerevisiae deletion strains, locus YNL153C, strain GIM3, hits give low values
[22] = S. cerevisiae deletion strains, locus YNL298W, strain CLA4 (second series), hits give low values
[23] = S. cerevisiae deletion strains, locus YNR030W, strain Alg12, hits give low values
[24] = S. cerevisiae deletion strains, locus YPL241C, strain CIN2, hits give low values
[25] = S. cerevisiae deletion strains, locus YPR135W, strain CTF4, hits give low values

Measured: normalized growth

CCNC(=O)C1OC(n2cnc3c(NCc4ccccc4)ncnc32)C(O)C1O (stereo unspecified)
inactive: [1] 0.989 | S. cerevisiae deletion strains, locus YAL040C, strain CLN3, hits give low values 0.987 | S. cerevisiae deletion strains, locus YCL061C, strain MRC1 (second series), hits give low values 1.01 | S. cerevisiae deletion strains, locus YDR363W, strain ESC2, hits give low values 0.958 | S. cerevisiae deletion strains, locus YER002W, strain NOP16, hits give low values 1.01 | [2] 0.979 | [3] 1 | [4] 1 | S. cerevisiae deletion strains, locus YNL128W, strain TEP1, hits give low values 0.959 | S. cerevisiae deletion strains, locus YNL175C, strain NOP13, hits give low values 0.967 | S. cerevisiae deletion strains, locus YNL197C, strain WHI3, hits give low values 0.95 | S. cerevisiae deletion strains, locus YNL224C, strain SQS1, hits give low values 0.984 | [5] 0.99 | S. cerevisiae deletion strains, locus YOR083W, strain WHI5 (second series), hits give low values 0.956 | [6] 1

Cc1noc(N)c1C(N)=S
active: [24] 1.17 [resistant]
inactive: [1] 0.986 | [7] 1 | [8] 1.02 | S. cerevisiae deletion strains, locus YDL134C, strain PPH21, hits give low values 0.993 | [9] 1 | [10] 1 | [2] 1.02 | [11] 1.05 | [12] 1 | [13] 1.01 | [3] 1.05 | [14] 1.05 | [15] 1 | [16] 1.17 | [17] 1.01 | [18] 0.99 | [19] 1.01 | [20] 1 | [21] 1.01 | [22] 1.03 | [5] 0.998 | [23] 0.995 | [6] 1.01 | [25] 0.982 | S. cerevisiae strains, strain wild type, hits give low values 0.986

Cc1noc(C)c1NC(N)=O
inactive: [1] 0.994 | [7] 0.989 | [8] 0.974 | [9] 0.979 | [10] 0.981 | [2] 0.983 | S. cerevisiae deletion strains, locus YGR229C, strain SMI1, hits give low values 1.03 | [11] 1.04 | [12] 0.968 | S. cerevisiae deletion strains, locus YJL187C, strain SWE1, hits give low values 0.998 | [13] 0.995 | [3] 1.04 | S. cerevisiae deletion strains, locus YKL190W, strain CNB1, hits give low values 1.01 | [14] 0.97 | [15] 0.992 | [16] 1.01 | [17] 0.997 | [18] 0.952 | [19] 0.993 | [20] 1.03 | [4] 1.21 | [21] 0.999 | [22] 0.978 | [5] 0.987 | [23] 0.987 | S. cerevisiae deletion strains, locus YOL006C, strain TOP1, hits give low values 1.04 | [6] 0.975 | [24] 0.986 | [25] 0.898

OC1CCN(c2cc(C(F)(F)F)nc3cc(Cl)cc(Cl)c23)CC1
active: [11] 0.793
inactive: S. cerevisiae deletion strains, locus YAR019C, strain CDC15, hits give low values 0.982 | S. cerevisiae deletion strains, locus YBL105C, strain PKC1, hits give low values 0.984 | S. cerevisiae deletion strains, locus YBR135W, strain CKS1, hits give low values 0.978 | S. cerevisiae deletion strains, locus YBR136W, strain MEC1, hits give low values 0.978 | S. cerevisiae deletion strains, locus YBR160W, strain CDC28, hits give low values 0.973 | S. cerevisiae deletion strains, locus YDL017W, strain CDC7, hits give low values 0.977 | S. cerevisiae deletion strains, locus YDL028C, strain MPS1, hits give low values 0.982 | [8] 0.976 | S. cerevisiae deletion strains, locus YDL108W, strain KIN28, hits give low values 0.979 | S. cerevisiae deletion strains, locus YDL132W, strain cdc53, hits give low values 0.969 | S. cerevisiae deletion strains, locus YDL214C, strain PRR2, hits give low values 0.98 | S. cerevisiae deletion strains, locus YDR052C, strain DBF4, hits give low values 0.989 | S. cerevisiae deletion strains, locus YDR054C, strain cdc34, hits give low values 0.969 | S. cerevisiae deletion strains, locus YDR226W, strain ADK1, hits give low values 0.973 | S. cerevisiae deletion strains, locus YDR477W, strain SNF1, hits give low values 0.913 | S. cerevisiae deletion strains, locus YER123W, strain YCK3, hits give low values 0.965 | S. cerevisiae deletion strains, locus YER133W, strain GLC7, hits give low values 0.971 | S. cerevisiae deletion strains, locus YFL009W, strain cdc4, hits give low values 0.986 | S. cerevisiae deletion strains, locus YFL029C, strain CAK1, hits give low values 0.984 | S. cerevisiae deletion strains, locus YFR003C, strain YPI1, hits give low values 0.978 | S. cerevisiae deletion strains, locus YFR019W, strain FAB1, hits give low values 1 | S. cerevisiae deletion strains, locus YFR028C, strain CDC14, hits give low values 0.979 | S. cerevisiae deletion strains, locus YGR040W, strain KSS1, hits give low values 0.921 | S. cerevisiae deletion strains, locus YGR052W, strain FMP48, hits give low values 1.1 | S. cerevisiae deletion strains, locus YGR092W, strain DBF2, hits give low values 0.994 | S. cerevisiae deletion strains, locus YHR079C, strain IRE1, hits give low values 0.979 | S. cerevisiae deletion strains, locus YHR082C, strain KSP1, hits give low values 1.06 | S. cerevisiae deletion strains, locus YHR205W, strain SCH9, hits give low values 0.975 | S. cerevisiae deletion strains, locus YIL147C, strain SLN1, hits give low values 0.976 | S. cerevisiae deletion strains, locus YJL095W, strain BCK1, hits give low values 0.887 | S. cerevisiae deletion strains, locus YJL128C, strain PBS2, hits give low values 0.989 | S. cerevisiae deletion strains, locus YJL157C, strain FAR1, hits give low values 0.972 | S. cerevisiae deletion strains, locus YJR016C, strain ILV3, hits give low values 0.984 | S. cerevisiae deletion strains, locus YJR066W, strain TOR1 (second series), hits give low values 0.963 | S. cerevisiae deletion strains, locus YJR066W, strain TOR1, hits give low values 0.938 | S. cerevisiae deletion strains, locus YKL048C, strain ELM1, hits give low values 0.979 | S. cerevisiae deletion strains, locus YKL067W, strain YNK1, hits give low values 0.977 | S. cerevisiae deletion strains, locus YKL101W, strain HSL1, hits give low values 0.984 | S. cerevisiae deletion strains, locus YKL193C, strain SDS22, hits give low values 0.969 | S. cerevisiae deletion strains, locus YKL203C, strain TOR2, hits give low values 0.987 | S. cerevisiae deletion strains, locus YLR113W, strain HOG1, hits give low values 0.951 | S. cerevisiae deletion strains, locus YLR133W, strain CKI1, hits give low values 0.976 | S. cerevisiae deletion strains, locus YLR403W, strain SFP1, hits give low values 0.992 | S. cerevisiae deletion strains, locus YML070W, strain DAK1, hits give low values 0.969 | S. cerevisiae deletion strains, locus YMR001C, strain CDC5, hits give low values 0.971 | S. cerevisiae deletion strains, locus YMR205C, strain PFK2 (second series), hits give low values 0.975 | S. cerevisiae deletion strains, locus YMR277W, strain FCP1, hits give low values 0.97 | S. cerevisiae deletion strains, locus YNL006W, strain LST8, hits give low values 0.968 | S. cerevisiae deletion strains, locus YNL020C, strain ARK1, hits give low values 0.972 | S. cerevisiae deletion strains, locus YNL161W, strain CBK1, hits give low values 0.975 | S. cerevisiae deletion strains, locus YNL183C, strain NPR1, hits give low values 0.971 | S. cerevisiae deletion strains, locus YNL207W, strain RIO2, hits give low values 0.979 | S. cerevisiae deletion strains, locus YNL222W, strain SSU72, hits give low values 0.98 | S. cerevisiae deletion strains, locus YNL307C, strain MCK1 (second series), hits give low values 0.962 | S. cerevisiae deletion strains, locus YOL078W, strain AVO1, hits give low values 0.98 | S. cerevisiae deletion strains, locus YOL136C, strain PFK27, hits give low values 0.981 | S. cerevisiae deletion strains, locus YOR061W, strain CKA2, hits give low values 0.964 | S. cerevisiae deletion strains, locus YOR119C, strain RIO1, hits give low values 1.01 | S. cerevisiae deletion strains, locus YOR231W, strain MKK1, hits give low values 0.946 | S. cerevisiae deletion strains, locus YOR329C, strain SCD5, hits give low values 0.986 | S. cerevisiae deletion strains, locus YPL031C, strain PHO85, hits give low values 0.908 | S. cerevisiae deletion strains, locus YPL153C, strain RAD53, hits give low values 0.937 | S. cerevisiae deletion strains, locus YPL204W, strain HRR25, hits give low values 0.938 | S. cerevisiae deletion strains, locus YPL209C, strain IPL1, hits give low values 0.971 | S. cerevisiae deletion strains, locus YPL256C, strain CLN2, hits give low values 0.947 | S. cerevisiae deletion strains, locus YPR025C, strain CCL1, hits give low values 0.969 | S. cerevisiae deletion strains, locus YPR106W, strain ISR1, hits give low values 0.991 | S. cerevisiae deletion strains, locus YPR111W, strain DBF20, hits give low values 0.985 | S. cerevisiae deletion strains, strain NNK1, hits give low values 1 | S. cerevisiae deletion strains, strain TSCII, hits give low values 0.97
